Measurements from PubChem BioAssay (NCI).
Compounds without any hit were thinned out: in the full panel of roughly 79,000, 15% have a hit. Activity calls are given as the source filed them. Rule as the data show it: active = growth inhibition above about 70%; inactive = the rest.

How the values were obtained:
[1] = NCI Yeast Anticancer Drug Screen. Data for the rad50 strain (AID 155);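 also: 0% = growth of vehicle-only cultures of the same strain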; conditions: S. cerevisiae rad50 strain growth inhibition, stronger effect = higher value; at 50.0 µM unless noted
Procedure, shortened: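 Compounds were tested on a yeast strain with an engineered DNA damage repair alteration; the reported value is growth inhibition normalised to vehicle treatment.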

[2] = NCI Yeast Anticancer Drug Screen. Data for the mec2-1 strain (AID 157); conditions: S. cerevisiae mec2-1 strain, stronger effect = higher value; at 50.0 µM unless noted
Procedure, shortened: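 Mutant yeast (mec2-1) grown with compound; growth inhibition relative to vehicle control reported.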

[3] = NCI Yeast Anticancer Drug Screen. Data for the sgs1 mgt1 strain (AID 161);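 also: 0% = growth of cultures given vehicle only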; conditions: S. cerevisiae sgs1 mgt1 strain, stronger effect = higher value; at 50.0 µM unless noted
Procedure, shortened: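 Growth of a repair-deficient yeast mutant was monitored after compound treatment and expressed as inhibition relative to vehicle-treated cultures.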

[4] = NCI Yeast Anticancer Drug Screen. Data for the cln2 rad14 strain (AID 165);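 also: 0% = growth equal to vehicle treated cultures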; conditions: S. cerevisiae cln2 rad14 strain, stronger effect = higher value; at 50.0 µM unless noted
Procedure, shortened: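 Readout is yeast growth inhibition versus vehicle-treated controls, using a strain with cln2 and rad14 alterations exposed to compound.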

[5] = NCI Yeast Anticancer Drug Screen. Data for the bub3 strain (AID 167); conditions: S. cerevisiae bub3 mutant strain, stronger effect = higher value; at 50.0 µM unless noted
Procedure, shortened: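 Growth of a checkpoint-deficient yeast mutant is measured after compound exposure. Values represent inhibition relative to vehicle.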

[6] = NCI Yeast Anticancer Drug Screen. Data for the mlh1 rad18 strain (AID 175); conditions: S. cerevisiae mlh1 rad18 strain growth inhibition, stronger effect = higher value; at 50.0 µM unless noted
Procedure, shortened: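 Genetically defined yeast (DNA repair-deficient) exposed to compounds; growth inhibition determined relative to vehicle.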

Measured: growth inhibition

Cc1cccc(C)c1I
inactive: [1] -35% | [2] -8.55% | [3] -67.2% | [4] -25.9% | [5] -46.5% | [6] -50.1%

CCOC(=O)c1ccc(N=C2S/C(=C\C(=S)Nc3ccccc3)N(c3ccccc3)C2=Nc2ccc(C(=O)OCC)cc2)cc1
inactive: [1] 14.3% | [2] 4.85% | [3] 12.4% | [4] 13.6% | [5] 19.2% | [6] 12.4%

CCOC(=O)C1(C#N)C(C#N)(C#N)C1(CC)CC (centres undefined)
inactive: [1] -11.2% | [2] 19.6% | [3] -1.55% | [4] 10.3% | [5] -6.4% | [6] -20.8%

Cc1cccc(C)c1NC(=O)Nc1ccccc1C(N)=O
inactive: [1] 4.85% | [2] 22.8% | [3] 35.5% | [4] -6.75% | [5] 17.1% | [6] -17.4%
